Screens deposited in PubChem BioAssay by National Center for Advancing Translational Sciences (NCATS).
FUS suppressor: qHTS for Suppressors of FUS Proteinopathy: Primary screen using FUS-linked yeast assay; S. cerevisiae FUS-expressing, growth rescue, OD600, 24 h; Potency, µM (doses to about 76.6 µM), usual class: activators; 390,000 compounds, 0.24% hits;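 note: plate controls were DMSO vehicle for no effect and reference control for full effect; nearly all actives have a fitted effect of over 55% in size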
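Restored growth of FUS-toxic S. cerevisiae, read as 600 nm absorbance after 24 h at 30C in galactose medium (starting OD 0.005). Controls CP55940 and DMSO.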
Mito fusion yeast: qHTS Assay for Small Molecule Inhibitors of Mitochondrial Division or Activators of Mitochondrial Fusion. Potency, µM (titrated, usually from 46.1 µM), for inactives: top-dose growth rescue (activation), hits mostly activators. AID 485298, 2010. 320,000 compounds, 0.23% hits. S. cerevisiae fusion-defective mutant growth rescue, CellTiterGlo 48 h; note: % of control where 0% means no effect; nearly all actives have a fitted effect of over 45% in size
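Read-out: ATP-based luminescence (CellTiterGlo, 10 min ambient) reporting growth of fusion-defective ts yeast after 48 hours at 37C on glycerol/ethanol YPEG medium in the presence of compound.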
aSyn rescue: qHTS of alpha-syn Inhibitors; 370,000 compounds, 0.14% hits; Potency, µM (top dose mostly 46.1 µM), for inactives: at the top dose growth rescue (activation), hits mostly activators; Yeast expressing alpha-synuclein, growth rescue, BacTiter-Glo, 24 h; note: % of control where 0% means no effect; nearly all actives have a fitted effect of over 65% in size
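Screening used galactose-induced yeast with toxic alpha-synuclein levels, exposed to compound for 24 hr at 30 deg C. Cell growth, read with BacTiter-Glo luminescence, gave the measured signal.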
Abeta yeast res: qHTS for compounds that reverse cellular toxicity of Amyloid beta (A-beta) peptide in yeast: Primary Screen; 410,000 compounds, 0.063% hits; Potency, µM (highest dose often 46.1 µM), actives largely listed as activators; yeast expressing A-beta42, growth rescue, OD600, 48 h; response scale: 0% DMSO, 100% iron-clioquinol control; note: nearly all actives have a fitted effect of over 55% in size
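Yeast growth medium received pinned compounds, then yeast cells expressing toxic A-beta were added; plates incubated at 30 C for 48 hr. Growth read as absorbance at 600 nm, normalized to DMSO and equimolar FeCl3 plus clioquinol controls.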
TDP43 rescue: qHTS of TDP-43 Inhibitors | 410,000 compounds, 1.8% hits | Potency, µM (top dose mostly 46.1 µM), without a hit: top-dose growth rescue (activation), most hits filed as activators | TDP-43 expressing yeast growth rescue, BacTiter-Glo, 24 h; note: % of control where 0% means no effect; nearly all actives have a fitted effect of over 50% in size
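Growth rescue of TDP-43-toxic yeast measured as ATP luminescence (BacTiter-Glo). Cells grown to mid-log in raffinose, induced in galactose at OD600=0.02, exposed to compound 24 hr at 30 deg C.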
Numbers without * were called inactive; i = inactive; ? = inconclusive; . = no result shown; [ ] = dose if it differs, or a comment. Compounds with a hit are over-represented: about 2.2% of the library has one in this group of screens. Calls come from the whole dose curve; as a rule, active = well fitted curve in the direction sought with a large enough effect; inconclusive = small, poorly fitted or top-dose-only effect, or another doubt; inactive = no such curve, though single readings can be large; an effect the other way counts as inactive or inconclusive. Potency is the fitted concentration of half-maximal effect.

SMILES	FUS suppressor	Mito fusion yeast	aSyn rescue	Abeta yeast res	TDP43 rescue
N#Cc1c(-c2cccc([N+](=O)[O-])c2)nc2n(c1=O)CCS2	i	-12%	2%	?	11µM*
c1ccc(-c2ccc(CNc3nc(-c4ccccn4)nnc3-c3ccccc3)cc2)cc1	20µM*	.	.	.	.
Cc1ccccc1N1C(=O)CC(N2CCC(C(N)=O)CC2)C1=O (stereo not given)	i	-14%	-89%	i	16µM*
CCOC(=O)C1=C(COC(=O)c2ccc([N+](=O)[O-])s2)NC(=O)NC1C (stereo not given)	i	.	-74%	i	20µM*
c1ccc(-c2csc(Nc3ccccn3)n2)cc1	i	-9%	-25%	?	?
Cc1ccc(Cl)cc1-c1cc(C(=O)NCc2ccc(C(F)(F)F)cc2)[nH]n1	i	.	0%	i	30%
CCc1c(C)sc2c1CCN(C(=O)Nc1cc(C)ccc1C)C2c1ccc(OC)cc1 (stereo not given)	i	.	.	i	5%
CN(C1=C(NC(=O)c2ccccc2)C(=O)c2ccccc2C1=O)C1CCS(=O)(=O)C1 (stereo not given)	i	-5%	10%	i	0%
Cc1nc2ccccc2nc1OCc1cccc(Cl)c1	i	8%	5%	i	13µM*
O=C(NC(=S)NCc1ccccc1Cl)c1cccs1	.	.	-14%	i	18µM*
COc1ccc(-n2ncc3c(NC(C)C)ncnc32)cc1	i	9%	-1%	i	?
CCn1cc(C(=O)NCCCOC)c(=O)c2cc(S(=O)(=O)N3CCc4ccccc4C3)ccc21	i	.	.	i	-4%
CC(NC(=O)c1ccc([N+](=O)[O-])o1)C12CC3CC(CC(C3)C1)C2 (stereo not given)	i	14µM*	-4%	i	?
O=C1[C@H](Cc2ccccc2)NCC=CC[C@H](c2ccc(Cl)cc2)N1Cc1ccccc1	?	.	-5%	i	10%
COc1ccc(-c2nc3ccccc3n2Cc2ccc(C(C)C)cc2)cc1	i	.	1%	i	22µM*
CC(=O)N1CCC(O)(c2cccc(C(F)(F)F)c2)CC1	i	1%	5%	i	0%
Cc1ccc2c(Cl)cc(Cl)c(OCC(=O)O)c2n1	i	4%	-8%	i	14µM*
O=C(Nc1ccc(Br)cc1)C1CCCC1	i	4%	1%	i	11µM*
CC(C)(C)c1ccc(C(=O)N2CCC2(C)C(=O)Nc2cccc3ncccc23)cc1 (stereo not given)	i	.	11%	i	25µM*
CN(C)c1cc(-c2ccc(Br)cc2)oc(=O)c1Cl	i	2%	2%	i	7.9µM*
Cc1cc(SCC(=O)OCC(=O)NCC2CCCO2)c(C)cc1Br (stereo not given)	i	-1%	5%	i	25µM*
COc1ccc(NC(=S)NC(C)Cc2cccs2)cc1 (stereo not given)	i	-1%	1%	?	?
COc1cc(C)c(S(=O)(=O)N2CCN(C)CC2)cc1C	i	0%	2%	i	12%
N/C(=N\OC(=O)c1cccc(Br)c1)c1ccccn1	i	7%	-10%	i	11µM*
COc1ccc2nc(N(Cc3cccnc3)C(=O)c3ccco3)sc2c1	i	.	.	i	?
SMILES	FUS suppressor	Mito fusion yeast	aSyn rescue	Abeta yeast res	TDP43 rescue
Cc1cc(S(=O)(=O)Nc2noc3ccccc23)ccc1F	i	-1%	-22%	i	11µM*
CC(CNC(=O)c1cc(-c2ccccc2)n[nH]1)c1ccccc1 (stereo not given)	i	.	.	i	35µM*
O=C(NCCO)c1nc2ccccc2s1	i	-1%	1%	i	-6%
O=C(NCCC1=CCCCC1)C1CCN(C(=O)N2CCOc3ccccc32)CC1	i	.	.	i	2%
O=C(CSc1ccc2nnc(-c3cccnc3)n2n1)Nc1ccc(F)cc1	i	0%	2%	i	1%
O=C(NC(=S)NC1CCCc2ccccc21)c1ccco1 (stereo not given)	i	-13%	-11%	11µM*	?
CC(C)CC(NC(=O)OC(C)(C)C)c1cn([C@@H](CCCCNC(=O)OC(C)(C)C)C(=O)N2CCN(C(=O)OC(C)(C)C)CC2)nn1 (stereo not given in full)	7.9µM*	-3%	0%	i	1%
COc1ccc(Nc2cnn(-c3nc4ccccc4s3)c(=O)c2Cl)cc1	.	-4%	0%	i	8.9µM*
CCNC(=O)c1ccc(CSc2nc3ccccc3s2)cc1	i	-5%	8%	i	14µM*
O=C(CSc1nc2ccccc2nc1Cc1ccccc1)Nc1ccc2c(c1)OCO2	?	.	.	i	-1%
CC(C)c1ccc(NC(=O)COC(=O)[C@@H]2CCCN2C(=O)c2cccs2)cc1	?	.	11%	i	35µM*
CCCCN(C)C(=O)c1sc(=O)n(Cc2ccc(Cl)c(Cl)c2)c1C	i	.	?	i	25µM*
COc1ccc(Cn2c(=S)[nH]c3ccccc32)cc1	i	-1%	-16%	11µM*	16%
COc1cccc(-n2cc(C(=O)NCCc3ccc(C)cc3)c3ccccc3c2=O)c1	i	.	.	i	0%
Cc1nc([N+](=O)[O-])c(C(=O)OCc2ccccc2Br)n1C	i	-3%	1%	i	15%[9.22 µM]
CC(=O)Nc1ccc(-c2csc(NC(=O)c3ccc(C)o3)n2)cc1	28µM*	3%	-11%	i	24%
Cc1ccc(SC(C)C(=O)N2CCCC2)cc1 (stereo not given)	i	1%	-2%	i	-15%
CCc1ccc(-c2nc(CS(=O)CC(=O)NCCc3ccc(Cl)cc3)c(C)o2)cc1 (stereo not given)	i	.	.	i	19%
COc1ccc(OC)c(C2=CC(=O)C[C@H](c3ccc4c(c3)OCO4)C2)c1	?	?	2%	i	25µM*
COC(=O)N1CCCc2cc(S(=O)(=O)NCc3ccccc3)ccc21	i	.	18µM*	i	13%
O=C(c1cc(F)c(F)cc1Cl)N1CCN(c2ccc([N+](=O)[O-])c3ncccc23)CC1	i	0%	-11%	i	?
Cc1ccc(SCC(=O)NNC(=O)c2ccccc2)c(C)c1	i	-11%	5%	i	4%
CCn1c(CCCCc2n[nH]c(=S)n2CC)n[nH]c1=S	i	3%	-1%	i	7%
